From PubChem
In the library only some 2.3% were active in any assay of this set; here they are far more common.
Abeta rescue: restores growth of yeast expressing A-beta42 peptide. 410,000 tested, 0.063% active. Potency, µM (doses to about 46.1 µM), actives largely listed as activators. yeast expressing A-beta42, growth rescue, OD600, 48 h; response scale: 0% DMSO, 100% iron-clioquinol control; note: nearly all actives have a fitted effect of over 55% in size
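Yeast A-beta toxicity model in growth medium with pinned compounds, 48 h at 30 C; growth read as absorbance at 600 nm. Normalized to FeCl3/clioquinol equimolar mix (positive) and DMSO (negative).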
uPA surface inh: inhibitors of cell surface uPA generation. cell surface uPA generation assay, qHTS. Potency, µM (series often up to 38.3 µM), for inactives: top-dose activity change, negative = inhibition, hits mostly inhibitors. AID 540303. 330,000 tested, 0.31% active; active = well fitted inhibition curve with a large enough effect; inconclusive = small, poorly fitted or top-dose-only effect; inactive = no such curve, though single readings can be large or run the other way; tested in mouse RAW 264.7 cells; note: % is set by controls: 0 for no effect and ±100 for the full control effect; nearly all actives have a fitted effect of over 55% in size
BCR signal inh: chronic active BCR signaling inhibition; Potency, µM (titrated, usually from 46.1 µM), for inactives: at the top dose activity change, negative = inhibition, most hits filed as inhibitors; AID 493014; 340,000 tested, 0.05% active; ABC-DLBCL IkBa-CBG/CBR reporter, luminescence ratio, 4 h; active = well fitted inhibition curve with a large enough effect in the signal ratio, with a control signal flat, not every such curve was filed as active; inconclusive = small, poorly fitted or top-dose-only effect, or effect the other way, or a change in a side signal; the % refers to the signal ratio;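 note: plate controls were basal doxycycline-induced cells for no effect and cells given 10 µM MG132 for full effect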
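TMD8 ABC-DLBCL cells carrying doxycycline-inducible green luciferase fused to IkappaBalpha plus unfused red luciferase were exposed to compounds (up to 46 uM) for 4 hrs at 37C. Activity came from the overlap-corrected green/red luminescence ratio.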
TDP43 rescue: inhibitors of TDP-43 toxicity in yeast; TDP-43 expressing yeast growth rescue, BacTiter-Glo, 24 h; Potency, µM (top dose mostly 46.1 µM), for inactives: at the highest dose growth rescue (activation), usual class: activators; 410,000 tested, 1.8% active; AID 652104; note: % of control where 0% means no effect; nearly all actives have a fitted effect of over 50% in size
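Growth rescue of TDP-43-toxic yeast measured as ATP luminescence (BacTiter-Glo). Cells grown to mid-log in raffinose, induced in galactose at OD600=0.02, exposed to compound 24 hr at 30 deg C.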
FUS suppressor: suppressors of FUS proteinopathy in yeast; S. cerevisiae FUS-expressing, growth rescue, OD600, 24 h; Potency, µM (top dose mostly 76.6 µM), hits mostly activators; 390,000 tested, 0.24% active;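 note: plate controls were DMSO vehicle for no effect and reference control for full effect; nearly all actives have a fitted effect of over 55% in size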
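Galactose (2%) drives FUS expression in yeast precultured in raffinose; seeding density OD 0.005. Test compounds incubated 24hr at 30C and 99% humidity before absorbance at 600 nm was measured.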
aSyn rescue: inhibitors of alpha-synuclein toxicity in yeast. Yeast expressing alpha-synuclein, growth rescue, BacTiter-Glo, 24 h. Potency, µM (titrated, usually from 46.1 µM), without a hit: at the highest dose growth rescue (activation), hits mostly activators. 370,000 tested, 0.14% active; note: % of control where 0% means no effect; nearly all actives have a fitted effect of over 65% in size
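Readout is rescue of growth in alpha-synuclein-expressing yeast, so inhibitors of toxicity appear as activators. Growth after 24 hr at 30 deg C in galactose medium is quantified by luminescence.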
Starred values were filed as active, the others as inactive; i = inactive; ? = inconclusive; · = no result given; [ ] = another dose, or the depositor's remark. Unless noted, calls come from the whole dose curve; as a rule, active = well fitted curve in the direction sought with a large enough effect; inconclusive = small, poorly fitted or top-dose-only effect, or another doubt; inactive = no such curve, though single readings can be large; an effect the other way counts as inactive or inconclusive. Potency is the fitted concentration of half-maximal effect.

SMILES | Abeta rescue | uPA surface inh | BCR signal inh | TDP43 rescue | FUS suppressor | aSyn rescue
O=C(Cc1ccccc1)N(Cc1cccnc1)c1nc2c(F)cc(F)cc2s1 | i | · | ? | 18µM* | i | ·
COc1ccc(CNC(=O)Cn2nc(C)c3c(C)n(-c4ccccc4)nc3c2=O)cc1OC | i | · | 13% | -1% | i | ·
CCN1C(=O)/C(=C\c2nc3ccccc3c(=O)n2CC)c2ccccc21 | i | 1% | -1% | 13µM* | i | 6%
Cc1ccc(OCCOc2cccc(Br)c2)c([N+](=O)[O-])n1 | i | -17% | ? | 14µM* | i | 2%
Cc1cc(-c2ccc(C(C)C)c(S(=O)(=O)N3CCN(c4ccccn4)CC3)c2)on1 | · | 0.89µM* | -2% | 10% | i | 11%
Cc1ccc(Sc2ccc(NC(=O)CCl)cc2)c(C)c1 | ? | ? | ? | 11µM* | i | 16%
COc1ccc(NC(=S)NC(=O)c2ccccc2)cn1 | i | -23% | ? | 5% | i | 2%
COc1ccc(OCCn2c(N)nc3ccccc32)cc1 | i | -5% | 1% | ? | i | -1%
O=C(NCc1cccc(Cl)c1)c1ccc2nc(N3CCOCC3)sc2c1 | i | 2% | -3% | 25µM* | i | 4%
COc1ccc(-c2csc3ncnc(N4CCN(Cc5ccccc5)CC4)c23)cc1 | i | 0% | 3% | 10% | i | 14%
COc1ccc(CCC(=O)N2CCN(c3cccc(C)c3C)CC2)cc1 | i | 5% | -1% | ? | i | 22%
O=C(COC(=O)/C=C/c1cccc(Cl)c1)Nc1c(F)cccc1F | i | -1% | -3% | -18% | i | -17%
CCN1CCN(Cc2ccc(NC(=O)c3cc(NC(=O)c4cc(-c5ccc(OC)cc5)n[nH]4)cc(OC)c3)cc2C(F)(F)F)CC1 | i | ? | ? | -2% | 28µM* | -6%
Nc1nc(-c2cc(Cl)cc(Cl)c2OC(F)F)cs1 | i | -36% | ? | 16µM* | i | 2%
O=C(COc1ccccc1Cl)Nc1cccc(S(=O)(=O)N2CCCC2)c1 | i | -7% | ? | 18µM* | i | 13%
COc1cccc(CN(C)C[C@@H]2OCc3ccccc3-c3c(n(C)c4ccccc34)C(=O)N([C@@H](C)CO)C[C@H]2C)c1 | i | · | · | 18% | i | -8%
CC1CCCN(Cc2c(O)ccc3c4c(c(=O)oc23)CCCC4)C1 (stereo unspecified) | i | 3% | -8% | 1% | i | 4%
CC(=O)Nn1cnc2c(c1=O)C1(CCCC1)Cc1ccccc1-2 | i | -3% | 0% | 2% | i | -1%
O=C(OCC1OC(n2ccc(=O)[nH]c2=O)C(Cl)C1O)c1ccccc1 (stereo unspecified) | i | 3% | 4% | -15% | i | 3%
Cc1cc(Cl)c(S(=O)(=O)Nc2cc(S(=O)(=O)N3CCOCC3)ccc2F)cc1OCC(N)=O | i | 9% | 1% | 13% | i | 0%
COc1ccc(F)cc1-c1cc(C(=O)NCc2cccc(Cl)c2)[nH]n1 | i | · | · | 14µM* | i | 24%
COC(=O)N/N=C/c1ccc(-c2ccccc2Cl)o1 | i | -13% | 0% | 20µM* | i | 5%
O=C(O)c1nc(-c2ccccc2)n(-c2ccc(Cl)cc2)n1 | i[9.22 µM] | -6% | ? | 19% | i | 3%
COc1ccc2nc(-c3ccccc3)[nH]c2c1 | i | -4% | ? | 18% | i | -18%
O=C(Nc1ccc(Cl)c(C(F)(F)F)c1)c1ccncc1 | i | -1% | 2% | 10µM* | i | -1%
SMILES | Abeta rescue | uPA surface inh | BCR signal inh | TDP43 rescue | FUS suppressor | aSyn rescue
COc1ccccc1Nc1ncnc2c1nc1n2CCCCC1 | i | · | · | 12% | i | ·
Cc1ccccc1OCC(O)Cn1c(=N)n(Cc2ccccc2)c2ccccc21 (stereo unspecified) | i | -8% | ? | -35% | ? | -7%
O=C1CCCc2c1[nH]c1ccccc21 | i | 1% | -6% | 21% | i | 0%
c1ccc(-n2ncc3c(N4CCCCC4)ncnc32)cc1 | i | 1.6µM* | ? | 6% | i | -11%
Cc1cc2ncn(/N=C/c3ccc([N+](=O)[O-])s3)c2cc1C | i | -10% | ? | 13µM* | · | 10%
COc1ccc(-c2nnc(SC(C)C(=O)Nc3cccc(Cl)c3)o2)cc1 (stereo unspecified) | i | 1% | -15% | 13µM* | i | 14%
CCC(C)Sc1nnc(NC(=O)c2ccco2)s1 (stereo unspecified) | i | -9% | · | 13µM* | i | -24%
Cc1ccc(-n2nnnc2-c2cnoc2-c2cccc(F)c2)cc1 | i | -6% | -15% | 14µM* | i | 6%
COc1ccc(C(=O)Nc2cc(C(=O)O)cc(C(=O)O)c2)cc1Cl | i | 6% | 3% | -24% | i | -5%
CC(=O)c1cc(C(=O)c2ccccc2)sc1Nc1ccccc1 | i | 12% | ? | 35µM* | i | 9%
COc1cc(OC)c(C(=O)O/N=C(\N)c2cccc(C)c2)cc1OC | i | -10% | ? | ? | i | -54%
O=c1[nH]cnc2onc(-c3ccc(F)cc3)c12 | i | -8% | 1% | -11% | i | -12%
Cc1cccc(CCN=C(N)NS(=O)(=O)c2ccccc2)c1 | · | 7% | 0% | 2% | i | -7%
Nc1nnnn1NCc1cccc(OCc2ccccc2)c1 | i | 5% | 3% | 0% | i | -5%
C=CCNc1oc(COc2ccc(C)cc2)nc1C#N | i | -2% | -8% | ? | i | -13%
CCOc1ccc(-n2c(C)c(C(C)=O)c3cc(OC(C)=O)ccc32)cc1 | i | -4% | 3% | 14% | i | 1%
Cc1cc2n(n1)C(c1ccc3c(c1)OCO3)Nc1c(C)cccc1-2 (stereo unspecified) | i | -1% | -2% | -15% | i | ·
CCC(c1nnc(SCC(=O)NC23CC4CC(CC(C4)C2)C3)o1)N(C)C (stereo unspecified) | i | -5% | 3% | 9% | i | -8%
COCCNc1nc(C)cc(-c2cc(-c3ccc(Cl)cc3)on2)n1 | i | 16% | ? | ? | i | 3%
O=C(O)c1cc2cc(Oc3ccccc3)ccc2[nH]1 | i | -1% | 12% | 18µM* | i | -5%
